Screens deposited in PubChem by National Center for Advancing Translational Sciences (NCATS).
POLB inh – blocks human DNA polymerase beta activity. Pol beta primer extension/strand displacement, fluorescence kinetic. P06746. actives 1.3% (n = 340,000). Potency, µM (series often up to 114 µM), without a hit: at the highest dose activity change, negative = inhibition, hits mostly inhibitors; also: % is scaled to controls: 0 for no effect and ±100 for the full control effect
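Enzyme-only controls used 10 nM Pol beta; buffer lacking enzyme served as negative control. Compound preincubated 15 min, then 50 nM substrate added; 0 and 10 min reads at room temperature.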
GLS inh – blocks human kidney-isoform glutaminase activity | O94925 | GLS enzymatic activity, qHTS titration | actives 0.21% (n = 410,000) | Potency, µM (highest dose often 45.5 µM), for the others: at the top dose activity change, negative = inhibition, hits mostly inhibitors; also: % is scaled to controls: 0 for no effect and ±100 for the full control effect
Target sequence (O94925 whole entry, looked up, canonical isoform): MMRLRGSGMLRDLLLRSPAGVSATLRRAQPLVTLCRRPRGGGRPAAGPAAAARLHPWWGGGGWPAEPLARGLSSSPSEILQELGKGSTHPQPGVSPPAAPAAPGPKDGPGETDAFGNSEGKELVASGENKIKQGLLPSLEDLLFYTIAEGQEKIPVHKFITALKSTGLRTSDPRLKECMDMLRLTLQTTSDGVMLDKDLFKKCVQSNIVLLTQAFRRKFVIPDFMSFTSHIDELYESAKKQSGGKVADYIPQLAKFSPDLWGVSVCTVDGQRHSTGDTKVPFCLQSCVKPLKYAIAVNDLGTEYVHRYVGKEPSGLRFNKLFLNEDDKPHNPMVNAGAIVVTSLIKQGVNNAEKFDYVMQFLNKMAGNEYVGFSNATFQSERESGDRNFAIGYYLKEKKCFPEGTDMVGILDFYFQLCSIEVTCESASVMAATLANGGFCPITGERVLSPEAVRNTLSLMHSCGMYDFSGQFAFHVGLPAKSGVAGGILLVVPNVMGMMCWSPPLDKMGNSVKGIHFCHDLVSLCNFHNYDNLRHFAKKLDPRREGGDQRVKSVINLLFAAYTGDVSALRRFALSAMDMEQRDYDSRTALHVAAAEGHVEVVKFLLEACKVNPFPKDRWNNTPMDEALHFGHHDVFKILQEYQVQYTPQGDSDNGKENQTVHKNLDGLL
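Glutamate formation by hKGA was monitored fluorometrically using coupled glutamate oxidase, HRP and Amplex Red. Substrate was added as 1 mM L-glutamine solution; incubation was 30 min at RT after an initial read.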
APEX1 inh – blocks human APE1 abasic DNA cleavage | Potency, µM (top dose mostly 65.8 µM), inactives show at the highest dose activity change, negative = inhibition, most hits filed as inhibitors | AID 2517 | recombinant APE1, TAMRA/BHQ-2 abasic DNA cleavage fluorescence | P27695 | actives 0.35% (n = 350,000);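 also: plate controls were vehicle for no effect and reference inhibitor for full effect; nearly all actives have a fitted effect of over 55% in size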
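Kinetic fluorescence read (525 ex/598 em nm, three reads 60 s apart) of AP-site incision; signal = third minus first read. Enzyme 0.75 nM, dual-labelled THF duplex 50 nM, compound preincubation 15 min RT.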
POLH inh – inhibitors of human DNA polymerase eta. actives 1.2% (n = 390,000). AID 588591. Q9Y253. recombinant Pol eta, fluorescent DNA replication assay. Potency, µM (series often up to 114 µM), without a hit: at the highest dose activity change, negative = inhibition, usual class: inhibitors; also: % is scaled to controls: 0 for no effect and ±100 for the full control effect
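Fluorescent replication assay: 50 nM final substrate added after a 15 min room-temperature compound preincubation with 10 nM enzyme. Signal taken at 0 min and again at 10 min.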
Pol kappa inh – DNA polymerase kappa (human) inhibition; Potency, µM (highest dose often 107 µM), for inactives: top-dose activity, negative = inhibition, actives largely listed as inhibitors; purified Pol kappa, fluorescent DNA synthesis assay, 10 min; Q9UBT6; actives 0.53% (n = 400,000); also: % is scaled to controls: 0 for no effect and ±100 for the full control effect
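Pol kappa 10 nM + cpd, 15 min RT; start w/ substrate 50 nM final; fluorescence kinetic read, 0 and 10 min. Neg ctrl: buffer, no enzyme.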
POLI inh – inhibitors of human DNA polymerase iota; Q9UNA4; Pol iota fluorescent replication assay, 10 min; Potency, µM (titrated, usually from 115 µM), inactives show at the top dose activity, negative = inhibition, actives largely listed as inhibitors; actives 1% (n = 390,000); AID 588590
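Fluorescent replication assay read twice, at 0 min and 10 min after adding 50 nM (final) substrate. Enzyme (10 nM) and compounds were first incubated 15 min at room temperature; enzyme-free buffer wells were negative controls.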
* = called active by the depositor; ? = inconclusive; . = no result shown; [ ] = remark or other dose. Most compounds without a hit are left out; they make up all but 2.4% or so of the library. Calls follow the shape of the dose curve; as a rule, active = well fitted curve in the direction sought with a large enough effect; inconclusive = small, poorly fitted or top-dose-only effect, or another doubt; inactive = no such curve, though single readings can be large; an effect the other way counts as inactive or inconclusive. Potency is read from the fitted curve at half-maximal effect.

SMILES	POLB inh	GLS inh	APEX1 inh	POLH inh	Pol kappa inh	POLI inh
O=c1c2ccccc2sn1-c1nccs1	-8%	1.3µM*	-4%	-5%	6%	61%
C=CCSC1=N/C(=C\c2cc(OCC)c(OC(C)=O)c([N+](=O)[O-])c2)C(=O)S1	20µM*	-2%	?	?	32µM*	20µM*
N/C(=N\N=C\c1ccc2c(c1)OCO2)c1nonc1N	6%	-2%	-5%	-3%	8%	-7%
O=C(/C=C/c1ccccc1Cl)c1ccccc(=O)c1O	45µM*	-3%	4%	?	-22%	28µM*
C=C(CC)C(=O)c1ccc(OCC(=O)O)c(Cl)c1Cl	1%	2%	-14%	79µM*	-7%	10µM*
C=CCOc1c(Br)cc(C2NC(=O)NC(C)=C2C(C)=O)cc1OCC (stereo unspecified)	-11%	-14%	?	-8%	-5%	-3%
COc1ccc(-n2nnc(-c3nc(-c4ccccc4C)no3)c2N)cc1Cl	1%	9%	.	-6%	-15%	13%
Cc1ccc(Cn2nc(C)c(/C=N/NC(=O)c3cccnc3)c2C)cc1	10%	-1%	16%	-12%	1%	111%
CC(=O)c1c(CC(=O)O)[nH]n(-c2nc3ccccc3s2)c1=O	32µM*	-11%	2%	50µM*	?	?
Cc1ccc(CNC(=O)Cn2c(-c3cccs3)cc3cc(Cl)ccc32)cc1	1%	-3%	.	-20%	0%	19%
O=C(O)COc1ccc(Br)cc1/C=N/O	25µM*	4%	?	11µM*	-27%	?
O=C(Nc1ccccc1C(=O)O)c1ccc(NC(=O)c2ccc(Br)o2)cc1	?	6%	13%	?	-1%	8%
CCOC(=O)/C(C#N)=C/N=c1ccc(C)cn1C	-20%	-1%	2%	-21%	0%	25%
O=C(CSc1nc2cc([N+](=O)[O-])ccc2n1-c1ccccc1)NCc1ccc2c(c1)OCO2	10µM*	-3%	3%	-14%	-18%	?
Nc1nc(-c2ccc(Cl)cc2Cl)cn1N	-2%	18%	-3%	6%	-2%	10%
Cc1ccc(S(=O)(=O)/N=C2\C=C(NS(=O)(=O)c3ccccc3)C(=O)c3ccccc32)c(C)c1	.	-2%	.	-3%	-9%	?
CC(C)(C)C1CCc2c(sc(NC(=O)c3ccncc3)c2C(=O)Nc2ccccc2Cl)C1 (stereo unspecified)	-1%	5%	.	0%	-27%	?
O=C(O)c1ccc(N2CCCCC2)cc1O	3%	9%	12%	-17%	0%	18%
COc1ccc(-c2oc3ccc(C)cc3c(=O)c2O)cc1OC	.	.	-5%	.	-10%[19.4 µM]	.
Cc1ccccc1-c1csc(C(O)c2ccc(F)cc2)n1 (stereo unspecified)	.	-6%	.	.	.	.
Cc1ccc(NC(=O)CSC2=C(C#N)C(c3ccco3)C3=C(CCCC3=O)N2)cc1 (stereo unspecified)	3%	13%	-1%	-6%	-6%	?
Cc1ccc(C(=O)N2CCC(Cc3ccccc3)CC2)cc1S(=O)(=O)N1CCOCC1	.	1%	5%	-14%	-6%	16%
O=C(O)c1ccccc1/C=N/Nc1ccc(S(=O)(=O)N2CCOCC2)cc1[N+](=O)[O-]	7%	21%	1%	-7%	-2%	6%
COc1cc(/C=N/NC(=O)c2ccc(-n3cccc3)cc2)ccc1O	13µM*	14%	-1%	22µM*	?	89µM*
O=C1NC(=S)SC1=Cc1cc(Br)ccc1O	.	4%	.	50µM*	-15%	?
SMILES	POLB inh	GLS inh	APEX1 inh	POLH inh	Pol kappa inh	POLI inh
COc1cc2cc(CN(Cc3nnnn3Cc3ccco3)C3CCCCC3)c(=O)[nH]c2cc1OC	45µM*	?	?	?	?	?
COc1cc(C#Cc2c(-c3ccccc3)n(C)c3ccccc23)cc(OC)c1	15%	3%	-2%	-1%	-8%	15%
COc1ccc(-c2cc(C(=O)OC3CCOC3=O)c3ccccc3n2)cc1OC (stereo unspecified)	0%	2%	-2%	-5%	-9%	-10%
O=c1cc(-c2ccccc2O)oc2c(O)c(O)ccc12	.	.	3.5µM*	.	0.89µM*	.
O=C1OC2(c3cc(Br)c(O)c(Br)c3Oc3c2cc(Br)c(O)c3Br)c2c(Cl)c(Cl)c(Cl)c(Cl)c21	.	.	4.5µM*	.	.	.
O=C(O)CSc1nnc(SCc2cccc3ccccc23)s1	89µM*	-5%	4%	-16%	-5%	6%
CC(=O)c1ccc(NC(=O)Cn2c(=O)nc(-c3ccccc3)c3ccccc32)cc1	-18%	-3%	.	-10%	-9%[60.1 µM]	71µM*
Cc1nc(N=Nc2cc(S(=O)(=O)O)ccc2S(=O)(=O)O)c(COP(=O)(O)O)c(C=O)c1O	.	.	16µM*	.	2µM*	.
COC(=O)c1ccc(N2CCOCC2)c(NC(=O)c2cccs2)c1	17%	15%	10%	-8%	-1%	12%
CN(Cc1ccccc1)S(=O)(=O)c1ccc2[nH]c(=O)ccc2c1	32µM*	-3%	-35%	-8%	-17%	?
Clc1nc(Oc2ccccc2)nc(-c2cn(-c3ccccc3)c3ccccc23)n1	-29%	22%	?	-12%	12%	1%
Cc1ccc(CNC(=O)CCS(=O)(=O)c2ccc(Cl)cc2)cc1	1%[57.1 µM]	-12%	2%	-12%	2%	9%
O=C(Nc1ccc(S(=O)(=O)Nc2nccs2)cc1)c1cc(-c2ccccc2)nc2ccccc12	-5%	-22%	8%	89µM*	-18%	66%
Cc1cccc2nc(-c3ccccc3)nc(N3CCC(O)(c4ccc(Cl)cc4)CC3)c12	?	7%	-1%	-16%	2%	-26%
COc1ccc(C(=O)CSc2ccc(-c3ccco3)nn2)cc1	14µM*	7%	-2%	?	-24%	?
O=c1oc2ccccc2cc1-c1cn2cc(Cc3ccc(F)cc3)sc2n1	4%	2%	.	-14%	2%	9%
CC(=O)NC1=NC(=O)/C(=C/c2cn(C(C)=O)nc2-c2ccccc2)S1	-13%	?	1%	?	-21%	22µM*
O=C(CCn1cnc2ccccc2c1=O)NCc1ccccc1	20µM*	-17%	.	?	-6%[60.1 µM]	-5%
CC(C)(C)OC(=O)NCc1ccc(NC(=O)c2nc[nH]c2C(=O)N[C@@H](Cc2ccccc2)C(=O)OCc2ccccc2)cc1	-10%	-9%	12%	-30%	1%	-4%
CCN=C1S/C(=C\c2ccc(-c3cccc(C(=O)O)c3)o2)C(=O)N1CC	11µM*	?	14%	20µM*	-48%	?
CC(C)(C)c1ccc(C(=O)NC2=NC(c3cccc(F)c3)CC(=O)N2)cc1 (stereo unspecified)	1%	-10%	.	-9%	2%	-7%
CCC(=O)O[C@H]1C(O[C@@H]2C(C)[C@H](O[C@H]3C[C@@](C)(OC)C(O)C(C)O3)C(C)C(=O)OC(CC)[C@@](C)(O)C(O)[C@H](C)C(=O)C(C)C[C@]2(C)O)OC(C)CC1N(C)C (stereo partly specified)	.	30%	.	.	32µM*	.
